The panel holds about 83,000 compounds, 20% with a hit somewhere; the sample as a whole holds those more often.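 Interpretation: 100, growth as untreated; towards 0, rising growth inhibition; 0, no net growth; 0 to -100, cell death. Compounds scoring below 10 were considered active.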 Unmarked numbers belong to inactive results. The source made the active and inactive calls.
tested on: U251 CNS; test: NCI-60 one-dose screen, 48 h (100 = growth as untreated, 0 = no growth, -100 = all killed); settings: 10 µM unless noted

`C#C[C@@]1(O)[C@@H](CO)O[C@@H](n2ccc3c(N)ncnc32)[C@@H]1O` was tested, and the growth was 3.15% (active).
`C#C[C@@]1(O)[C@@H](CO)O[C@@H](n2cc(Cl)c3c(N)ncnc32)[C@@H]1O` was tested, and the growth was -6.87% (active).
With `CCCCCCCCCCCCCC1=NCC[N+]1(CCO)Cc1ccccc1` (stereo not drawn) the growth was -88.7% (active).
With `CCOC(=O)c1c(C)nc2c(c1N)/C(=C/c1ccccn1)C(=O)N2Cc1ccccc1` the growth was -87.4% (active).
For `C#CCN(CCCOc1ccc(Cl)cc1Cl)CCCSC(=O)CCCCCN1/C(=C\C=C2/CCCC(/C=C/C3=[N+](CCCCCC(=O)[O-])c4ccccc4C3(C)C)=C2Cl)C(C)(C)c2ccccc21`, the growth was -63.8% (active).
With `Cc1c(Br)cccc1NC(=O)c1sc2nc3c(cc2c1N)CN(Cc1ccccc1)CC3` the growth was 9.19% (active).

Point of comparison: `N#Cc1c(-c2ccc(F)cc2)nc(N=Nc2c(O)[nH]c3ccccc23)nc1N1CCOCC1`, growth 27.4%. Against it:
- CN(C)CCCn1c2c(c3cc(-c4cccc(S(N)(=O)=O)c4)ccc3c1=O)C(=O)c1ccccc1-2 — higher, 47.5%
- C=C1C(=O)O[C@H]2[C@H]1CC/C(COC(=O)/C=C/c1cccnc1)=C\CC[C@@]1(C)O[C@@H]21 — higher, 57.7%
- CCOc1ccc(C2N(c3cc(OC)c(OC)c(OC)c3)C(=O)C2(F)F)cc1 (stereo not drawn) — higher, 36.2%
- O=C1C(Cl)=C(NCCCN(CCCNC2=C(Cl)C(=O)c3ccccc3C2=O)C2=C(Cl)C(=O)c3ccccc3C2=O)C(=O)c2ccccc21 — higher, 37.4%
- COc1ccc(-c2nc(C#N)c(NCC(c3ccc(Cl)cc3)N3CCCCC3)o2)cc1 (stereo not drawn) — higher, 96%
- Cc1nc2sc(C(=O)Nc3ccccc3)c(N)c2cc1C(C)O (stereo not drawn) — lower, 21.7%
- O=C1CCC23OC(c4ccccc4N12)C(O)C(O)C3O (stereo not drawn) — higher, 105%
- C=C1C(=O)O[C@H]2[C@H]1CC/C(COC(=O)CCCCC(=O)OC/C1=C/CC[C@@]3(C)O[C@H]3[C@H]3OC(=O)C(=C)[C@@H]3CC1)=C\CC[C@@]1(C)O[C@@H]21 — higher, 81.4%
- CC[C@]12C=CCN3CC[C@@]4(c5cc(NC(=O)CCC(=O)O[C@H]6CC[C@H]7[C@@H]8CC[C@H]9CC(=O)CC[C@]9(C)[C@H]8CC[C@]67C)c(OC)cc5N(C)[C@H]4[C@@](O)(C(=O)OC)[C@@H]1OC(C)=O)[C@@H]32 — higher, 64.3%
- N#CC(C#N)=C1NC(c2ccccc2)=C(c2ccccc2)C(c2ccccc2Cl)=C1C#N — higher, 103%
- Cc1cc(C)n(-c2nc(-c3cccs3)c(C#N)c(=O)[nH]2)n1 — higher, 90.8%
- COc1ccc(C2C(c3ccccc3)C(=O)N2c2cc(OC)c(OC)c(OC)c2)cc1I (stereo not drawn) — lower, 15.4%
- CC(C)(C)c1ccc2oc(=O)n(SC(Cl)(Cl)Cl)c2c1 — higher, 104%
- O=C(Nc1cccc(-c2cccc(F)c2)c1)C1CCN(Cc2cccc3cccnc23)CC1 — higher, 44.4%
- COc1ccc(C(C)c2cc(OC)c(OC)c(OC)c2)cc1 (stereo not drawn) — lower, 18%
- Cc1ccc(SC2c3ccc(C)cc3Oc3nc(N)c(C#N)c(N)c32)cc1 (stereo not drawn) — higher, 85.1%
- COC(=O)/C=C/c1cc(OC)c2c(c1)[C@@H](C(=O)OC)[C@H](c1ccc(OC)c(OC)c1)O2 — lower, 25.1%
- O=C1NCc2ccc3c(-c4cccc(Cl)c4)c[nH]c3c21 — lower, 16.3%
- O=C(/C(=C\c1c(-c2ccccc2)[nH]c2ccccc12)S(=O)(=O)c1ccccc1)c1ccccc1 — higher, 58.6%
- CC(=O)OC[C@]12CC[C@@H](c3cn(Cc4ccc(Cn5cc([C@@H]6CC[C@]7(COC(C)=O)CC[C@]8(C)[C@H](CC[C@@H]9[C@@]%10(C)CC[C@H](OC(C)=O)C(C)(C)[C@@H]%10CC[C@]98C)[C@@H]67)nn5)cc4)nn3)[C@@H]1[C@H]1CC[C@@H]3[C@@]4(C)CC[C@H](OC(C)=O)C(C)(C)[C@@H]4CC[C@@]3(C)[C@]1(C)CC2 — higher, 103%
- COc1cccc(C(=O)OCCn2nc3c4c(cccc42)C(=O)c2ccccc2-3)c1O — higher, 33.9%
